# Mtb BioA inh: inhibitors of Mycobacterium tuberculosis BioA enzyme; 0.096% of 360,000 active; inhibition, % at 9.99 µM; purified M. tuberculosis BioA enzyme, plate reader; in the data active means inhibition above about 40%; inconclusive means no clear call, values can overlap the other calls
# GDH-TPI counter: inhibits GDH-TPI coupling enzymes, artifact for Mtb FBA screen; GDH-TPI coupled enzyme counterscreen, NADH absorbance; inhibition, % at 4.8 µM; 1.2% of 360,000 active; AID 588335; in the data active means inhibition above about 30%;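 further: 0% = DMSO wells and 100% = wells lacking the enzyme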
# FadD28 binding: blocks FadD28 binding to the bisubstrate probe; 0.22% of 360,000 active; fluorescence polarization; inhibition, % at 12.5 µM; in the data active means inhibition above about 8.5%, passing the limit was not always enough; inconclusive means no clear call, values can overlap the other calls
# FBA Mtb inh: Mtb fructose-bisphosphate aldolase inhibition; P9WQA3; purified M. tuberculosis FBA, fluorescence read-out; inhibition, % at 1 µM; 2.3% of 360,000 active; in the data active means inhibition above about 27%;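 further: 0% = vehicle and 100% = reference inhibitor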
# Target sequence (P9WQA3 whole entry, looked up): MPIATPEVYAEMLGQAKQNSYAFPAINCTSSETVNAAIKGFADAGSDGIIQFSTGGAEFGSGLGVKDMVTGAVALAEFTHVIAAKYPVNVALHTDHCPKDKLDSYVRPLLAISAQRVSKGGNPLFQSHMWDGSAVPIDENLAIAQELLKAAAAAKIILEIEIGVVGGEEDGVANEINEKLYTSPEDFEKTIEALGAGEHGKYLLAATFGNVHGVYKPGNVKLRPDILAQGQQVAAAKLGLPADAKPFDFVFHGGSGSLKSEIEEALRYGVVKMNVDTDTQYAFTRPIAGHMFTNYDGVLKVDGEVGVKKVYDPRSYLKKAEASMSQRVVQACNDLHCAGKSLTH
# SARS 3CLpro inh: SARS-CoV 3CLpro protease inhibition; 0.14% of 290,000 active; inhibition, % at 6 µM; recombinant SARS-CoV 3CLpro, quenched FRET peptide cleavage; P0C6X7; in the data active means inhibition above about 12%
# An asterisk follows results filed as active; ? = inconclusive; · = no result shown; + = active, no number. Shown are actives, neighbours in structure and some others; about 3.1% of the full set was active somewhere.
SMILES,Mtb BioA inh,GDH-TPI counter,FadD28 binding,FBA Mtb inh,SARS 3CLpro inh
Cc1nc2sc(C#N)c(N)c2c2c1CCCC2,-2.1,-0.6,-3.0,36.0*,-2.5
CCOC(=O)COc1ccc2c3c(c(=O)oc2c1C)CCC3,6.5,6.8,-5.1,17.1,-3.5
O=C(O)c1ccc(N/N=C/c2cccc(C(F)(F)F)c2)cc1,0.1,8.6,2.7,0.2,9.4
Cc1ccc(/C=N/Nc2cn[nH]c(=O)n2)o1,·,32.6*,-3.8,-2.7,-2.3
O=C(/C=C/c1ccco1)NC(=S)NNC(=O)c1ccco1,0.7,43.4*,0.8,1.0,0.4
O=C(CC1S/C(=N/N=C/c2cccs2)NC1=O)Nc1ccccc1F (configuration not stated),·,32.9*,-2.0,3.8,-0.9
Cc1nn(-c2ccccc2)c(Cl)c1/C=N/Nc1ccc(S(=O)(=O)Nc2ccccc2C(=O)O)cc1[N+](=O)[O-],-2.0,47.1*,12.0*,-5.5,5.2
CO[C@H]1CN(C)C(=O)c2cc(NC(C)=O)ccc2OC[C@H](C)N(S(=O)(=O)c2cn(C)cn2)C[C@H]1C,-2.0,·,·,·,·
CC(=O)Nc1ccc(/C=N/NC(=S)NC(C)C)cc1,·,40.4*,-0.4,-1.8,-0.8
CCn1c(=O)c2cc(C(=O)N(C)c3cc(C)ccc3OC)sc2c2ccccc21,-0.7,32.5*,-9.9,6.6,-1.7
C=C(C)Cn1c2ccc(NC(=O)CCc3cccnc3)cc2c(=O)n1C,28.3,12.9,-0.3,+,·
COc1cccc(-c2cc(C(=O)NC3CC3)c3ccccc3n2)c1,0.8,10.0,·,-1.2,1.3
O=C(C1CCOCC1)N1C[C@@H]2[C@H](c3ccccc31)[C@@H](CO)N2C(=O)Nc1ccccc1F,0.7,·,·,·,·
C[C@H](CO)N1C[C@H](C)[C@@H](CN(C)S(=O)(=O)c2ccc(F)cc2)OCCCC[C@H](C)Oc2ccc(NC(=O)Cc3ccccc3)cc2C1=O,-1.7,·,·,·,·
CCN(CC)Cc1c[nH]c2c(C(=O)OC)cccc12,-2.6,19.7,-1.9,67.0*,2.0
O=S(=O)(O)c1cccc2c(N=Nc3ccc(O)c4ncccc34)cccc12,3.4,3.7,28.2*,-14.7,-1.1
Cc1cccc(N2C(=O)NC(=O)/C(=C/c3ccc(N4CCOCC4)cc3)C2=O)c1,·,21.0,-1.4,-0.5,1.0
COC(=O)C1=C(c2ccc(OC(F)(F)F)cc2)C[C@@H]2CC[C@H]1N2C(=O)NCCc1ccccc1,2.7,57.9*,-2.3,7.0,·
O=c1[nH]c(=O)c2nc(-c3ccc(Cl)cc3)cnc2[nH]1,0.2,8.7,1.0,+,0.8
CC(=NNC(=O)c1ccncc1)c1ccc(O)cc1O,-2.0,41.4*,-1.1,-1.0,·
Cc1ccc(NC(=O)CNc2ccccc2N2CCCC2=O)cc1S(=O)(=O)N1CCOCC1,-0.5,1.7,21.3*,1.1,·
CC(=O)Nc1ccc2ccc3cccc4ccc1c2c34,1.1,33.6*,-2.9,17.9,-3.9
COc1cc(/C=N/NC(=O)C(=O)NCc2ccco2)cc(Br)c1O,·,54.4*,-0.9,-2.4,0.2
O=C1CC(c2ccc(F)cc2)CC2=C1C(c1ccc([N+](=O)[O-])o1)Nc1ccccc1N2 (configuration not stated),1.2,37.9*,-0.9,2.7,1.9
Nc1nc2c(ncn2-c2ccccc2)c(=O)[nH]1,0.8,9.9,-1.9,1.3,·
SMILES,Mtb BioA inh,GDH-TPI counter,FadD28 binding,FBA Mtb inh,SARS 3CLpro inh
Cc1ccc2c(CN3CCN(S(=O)(=O)c4ccc(Cl)cc4)CC3)cc(=O)oc2c1C,-3.0,-1.4,-0.8,5.0,·
O=C(Nc1ccccc1F)N1C[C@H]2[C@@H](c3ccccc31)[C@H](CO)N2C(=O)Cc1cccnc1,-2.6,·,·,·,·
CCCN1[C@H](C(=O)OC)[C@@H](CO)[C@@H]2Cn3c(ccc(C4=CCCCC4)c3=O)[C@@H]21,-1.0,·,·,·,·
CC(=O)Nc1ccccc1,-0.1,-6.3,-0.7,-1.1,·
FC(F)(F)c1ccc(-c2cccc3c2C2CC3CCN2)cc1 (configuration not stated),21.6,8.2,-4.6,2.2,·
Nc1nc2c(C(=O)N3CCOCC3)nnn2c2ccccc12,·,11.2,-1.7,116.7*,-4.0
O=S(=O)(Nc1nc2ccccc2nc1NCc1ccco1)c1ccc(F)cc1,·,34.5*,0.1,12.0,-0.8
COc1ccc2cc3cc(C(=O)NCc4ccccn4)oc3nc2c1,0.3,27.3,1.3,+,-3.7
COC(=O)[C@@H]1[C@@H](CO)[C@@H]2Cn3c(ccc(-c4ccccc4)c3=O)[C@@H]2N1CC1CCCCC1,8.6,·,·,·,·
C[C@@H]1CN([C@@H](C)CO)C(=O)Cc2cc(NC(=O)NC3CCCCC3)ccc2O[C@H]1CN(C)CC1CCCCC1,1.1,·,·,·,·
C/C(=N\Nc1nccnc1Cl)c1ccc(O)c(C)c1,-5.7,44.3*,1.1,2.2,1.1
O=C(N/N=C/c1cc(Cl)c(O)c(Cl)c1)c1cc2c(ccc3ccccc32)o1,-1.4,32.0*,39.1*,3.5,-0.6
CCOc1ccccc1N=Cc1c(O)n(C)c(=O)n(C)c1=O,-1.7,-4.0,0.2,2.5,0.6
C[C@H](CO)N1C[C@H](C)[C@@H](CN(C)S(=O)(=O)c2cccs2)Oc2ccc(NS(=O)(=O)c3cn(C)cn3)cc2CC1=O,-0.4,·,·,·,·
COc1ccc(-c2ccc3n(c2=O)C[C@@H]2[C@@H](CO)[C@H](C(=O)N4CCN(C)CC4)N[C@H]32)cc1,-1.1,·,·,·,·
COC(=O)Cc1cc(=O)oc2cc(OC)ccc12,-0.3,14.6,-1.1,118.5*,1.2
CCOC(=O)C(C)N1N=C(/C=C/c2ccc(OC)cc2)CCC1=O (configuration not stated),-2.0,41.8*,-0.9,0.6,5.5
CN1C[C@H]2[C@@H](c3ccccc31)[C@H](CO)N2C(=O)C1CCCCC1,2.2,·,·,·,·
Cc1c(/C=C/C(=O)c2ccccc2)cnn1C,2.5,24.4,0.3,3.8,-2.3
CCCNC(=O)Nc1ccc2c(c1)C(=O)N(C)C[C@@H](OC)[C@@H](C)CN(C(=O)C1CCOCC1)[C@H](C)CO2,5.7,·,·,·,·
COc1ccc(NC(=O)N2C[C@H](O)COC[C@@H]3O[C@H](CC(=O)N4CCOCC4)CC[C@H]32)cc1,32.9,·,·,·,·
COc1ccc(NS(=O)(=O)c2ccc(S(=O)(=O)N3CCCC3)cc2)cc1,-0.9,2.2,-2.5,3.5,-2.6
CO[C@@H]1CN(C)C(=O)c2ccc(NC(=O)c3ccc4c(c3)OCO4)cc2OC[C@H](C)N(CCC(F)(F)F)C[C@@H]1C,-0.1,·,·,·,·
C/C=C/c1ccc2c(c1)O[C@H](CN(C)C(=O)Nc1cc(F)ccc1F)[C@H](C)CN([C@@H](C)CO)S2(=O)=O,-2.8,·,·,·,·
O=C1CC(c2ccccc2)CC(O)=C1C=NCC1CCCO1 (configuration not stated),-0.3,10.6,-0.4,0.7,0.0
COc1ccc2c(COC(=O)CNS(=O)(=O)c3ccccc3)cc(=O)oc2c1,-0.4,13.7,-4.9,118.6*,·
COc1cc(/C=N/NC(=O)C2C3CCCCC32C)cc(Br)c1O (configuration not stated),2.1,50.7*,-0.6,13.6,-1.5
O=C(Nc1ccc(F)cc1)Nc1nnc(-c2ccncc2)s1,-0.9,35.0*,0.1,1.3,0.3
C[C@@H]1CN([C@@H](C)CO)C(=O)c2cccc(NC(=O)c3ccncc3)c2O[C@@H]1CN(C)C(=O)NC1CCCCC1,-0.6,·,·,·,·
